Compound activity as filed in PubChem BioAssay.
Most compounds without a hit are left out; they make up all but 18% or so of the library.
VDR inhibitor: Inhibitors of the vitamin D receptor (VDR): qHTS. Vitamin D3 receptor (Homo sapiens), P11473. VDR-SRC2-3 peptide fluorescence polarization, 2 h. Potency, µM, inactives show max response, negative = inhibition, hits mostly inhibitors. hit rate 0.93% among 400,000
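Compounds are added to VDR with labelled SRC2-3 coactivator peptide and held 2 h at room temperature. Inhibition of the VDR–peptide interaction is then read as a change in fluorescence polarization.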
TDP1 inh: qHTS Assay for Inhibitors of Tyrosyl-DNA Phosphodiesterase (TDP1); Tyrosyl-DNA phosphodiesterase 1 (Homo sapiens), Q9NUW8; recombinant TDP1, AlphaScreen DNA substrate cleavage; Potency, µM (titrated, usually from 130 µM), for inactives: at the highest dose activity change, negative = inhibition, actives largely listed as inhibitors; hit rate 0.28% among 350,000; AID 485290, 2010; further: nearly all actives have a fitted effect of over 40% in size
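Compounds were preincubated with Tdp1 (1 nM final) for 15 min at room temperature before substrate (15 nM final) started a 5 min reaction; beads (10 ug/ml final) were then added for 10 min before AlphaScreen detection.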
TDP1 cell noCPT: qHTS for Inhibitors of human tyrosyl-DNA phosphodiesterase 1 (TDP1): qHTS in cells in absence of CPT; DT40 Tdp1-/- hTDP1 cells, no CPT, ATP luminescence, 48 h; Potency, µM (series often up to 46.2 µM), for inactives: at the top dose activity change, negative = growth inhibition, usual class: inhibitors; hit rate 15% among 420,000; further: nearly all actives have a fitted effect of over 55% in size
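Growth kinetics read by CellTiter-Glo luminescence after ≥48 hr at 37 °C. Cells: DT40 Tdp1-/- stably carrying human TDP1, 400 per well, compound exposure in the absence of CPT (DMSO vehicle).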
PLK1 PBD block: qHTS for Inhibitors of PLK1-PDB (polo-like kinase 1 - polo-box domain): Primary Screen | Serine/threonine-protein kinase PLK1 (Homo sapiens), P53350 | Plk1 PBD binding of FITC phosphopeptide, fluorescence polarization | Potency, µM, inactives show max response, negative = inhibition, hits mostly inhibitors | hit rate 2.8% among 360,000; further: series mostly up to about 57 µM; nearly all actives have a fitted effect of over 65% in size
Target sequence (P53350 whole entry, looked up, the tested form may be a part): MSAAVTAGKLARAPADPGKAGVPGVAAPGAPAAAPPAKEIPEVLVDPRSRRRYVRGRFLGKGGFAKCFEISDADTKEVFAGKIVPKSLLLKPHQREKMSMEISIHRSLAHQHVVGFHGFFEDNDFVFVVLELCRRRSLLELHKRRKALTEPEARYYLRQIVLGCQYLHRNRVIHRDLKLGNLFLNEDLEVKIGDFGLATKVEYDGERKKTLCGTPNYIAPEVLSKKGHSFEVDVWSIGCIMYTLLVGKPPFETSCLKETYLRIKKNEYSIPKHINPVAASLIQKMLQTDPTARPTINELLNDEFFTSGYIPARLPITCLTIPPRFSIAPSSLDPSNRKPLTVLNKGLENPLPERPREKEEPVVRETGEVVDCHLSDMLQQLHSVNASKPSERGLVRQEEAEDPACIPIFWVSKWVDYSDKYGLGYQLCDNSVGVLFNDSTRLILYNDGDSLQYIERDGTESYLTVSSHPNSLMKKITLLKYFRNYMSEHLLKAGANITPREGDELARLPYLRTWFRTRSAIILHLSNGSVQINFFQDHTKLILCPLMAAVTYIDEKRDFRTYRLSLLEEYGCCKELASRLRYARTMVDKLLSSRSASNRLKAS
DT40 TDP1 CPT: qHTS for Inhibitors of human tyrosyl-DNA phosphodiesterase 1 (TDP1): qHTS in cells in presence of CPT; chicken DT40 Tdp1-/-;hTDP1 cells + 20 nM CPT, ATP luminescence, 48 h; Potency, µM (top dose mostly 46.2 µM), for the others: at the highest dose activity change, negative = growth inhibition, hits mostly inhibitors; hit rate 12% among 420,000; AID 686979, 2013; further: nearly all actives have a fitted effect of over 55% in size
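Cell growth measured by CellTiter-Glo luminescence after a minimum 48 h, 37 C compound exposure with 20 nM CPT in Tdp1-knockout DT40 cells stably expressing hTDP1, seeded 400/well; qHTS titration format.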
KAT2A inh: qHTS Assay for Inhibitors of GCN5L2; GCN5L2 HAT assay, ThioGlo1 CoA-SH fluorescence; Potency, µM (series often up to 58.9 µM), for the others: top-dose activity change, negative = inhibition, hits mostly inhibitors; hit rate 0.21% among 390,000; AID 504327, 2011
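Fluorescence readout, Ex340nm/Em540nm: ThioGlo1 (50uM final) reacts with free CoA thiol released as 20nM GCN5L2 acetylates H3(1-25) peptide (75uM) using acetyl-CoA (70uM). Compound and enzyme sat 15 min beforehand; 20 min room-temperature reaction.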
* hit, by the source's call; u = inconclusive; x = not tested or not shown; [ ] = another dose, or the depositor's remark. The call rests on the fitted dose curve; in most records, active means well fitted curve in the direction sought with a large enough effect; inconclusive means small, poorly fitted or top-dose-only effect, or another doubt; inactive means no such curve, though single readings can be large; an effect the other way counts as inactive or inconclusive. On the % scale 0 is the no-effect control and ±100 the full control effect; potency means the concentration at half of the fitted maximal effect.

SMILES | VDR inhibitor | TDP1 inh | TDP1 cell noCPT | PLK1 PBD block | DT40 TDP1 CPT | KAT2A inh
CC(=O)n1cc([C@@H]2C=C(C(=O)NCc3ccccc3)O[C@H](OCCCCO)C2)c2ccccc21 | u | 5% | 18µM* | -11% | u | 2%
CCCN1CCCc2cc(CN(CCCN3CCOCC3)C(=O)Nc3ccc(Cl)c(Cl)c3)ccc21 | 7% | 11% | 7.3µM* | x | 26µM* | -1%
N#CCCN(C(=O)COC(=O)CCc1nc2ccccc2c(=O)[nH]1)c1ccc(F)cc1 | 2% | 1% | u | -24% | u | 3%
CCN(CC(=O)NCc1ccc(Cl)cc1)C(=O)CSc1ccccc1F | 8% | 4% | u | 2% | -28% | -12%
Cc1csc(SCc2nnc(-c3ccccc3Br)o2)n1 | 18% | -1% | -20% | -15% | -26% | 0%
CC(=O)Nc1nonc1-c1nnc(SCc2ccccc2Cl)n1C | 9% | 2% | u | x | u | -16%
Cc1ccc(Cc2c(-c3ccc(F)cc3)nc3cc(C)ccn23)cc1 | x | x | 16µM* | -6% | u | x
Cc1cccc(Cn2cnc3c(nnn3Cc3ccc(F)cc3)c2=O)c1 | 7% | 7% | u | 0% | u | -10%
N#C/C(=N\Nc1ccccc1)C(N)=S | -6% | 7% | u | -19% | -25% | u
O=C1CC(N2CCC(O)(c3ccc(Cl)cc3)CC2)C(=O)N1Cc1ccc(N2CCCC2=O)cc1 (stereo unspecified) | 12% | 1% | 15µM* | -7% | u | -12%
COc1ccc(OC)c(CNC(=O)c2cc(S(=O)(=O)N3CCC(C)CC3)cn2C)c1 | 7% | 4% | u | x | u | 0%
C/C(=N\Nc1nc(-c2ccccc2O)nc2ccccc12)c1ccccc1 | -1% | 5% | 7.3µM* | -5% | u | -7%
CC(=O)c1ccc(Nc2nc3ccccc3nc2NS(=O)(=O)c2cccs2)cc1 | -26% | 0% | 9.2µM* | u | 15µM* | -8%
COc1cc(C(=O)NC2CCN(C)CC2)ccc1Nc1ncc2c(n1)N(C1CCCC1)CCC(=O)N2C(C)C | 4% | x | 16µM* | -8% | u | x
COCCNC(=S)N/N=C(\C)c1ccccc1O | -6% | 8% | 0.082µM* | -19% | 0.026µM* | 2%
CSc1ncc(Cl)c(C(=O)N(Cc2ccc(C)cc2)C2CCS(=O)(=O)C2)n1 (stereo unspecified) | -3% | 5% | u | x | u | -3%
CCOC(=O)C1=CCN(S(C)(=O)=O)C1c1ccc(C)cc1 (stereo unspecified) | x | x | -14% | -6% | -5% | x
O=C(OCCCOC(=O)c1ccc([N+](=O)[O-])o1)c1ccc([N+](=O)[O-])o1 | -12% | x | -14% | -3% | u | -12%
CCc1ccc(C(=O)COC(=O)c2ccc(Cl)nc2)cc1 | 2% | -12% | -27% | -8% | -16% | -7%
O=C(Nc1ccc(F)c(Cl)c1)c1ccc2sc([C@H]3C[C@H](O)[C@@H](CO)O3)nc2c1 | x | x | 21µM* | 4% | 18µM* | x
O=C(CSc1ccc(Cl)cc1)Nc1ccc(-c2nc3ccccc3[nH]2)cc1 | 2% | -5% | 8.2µM* | -5% | 12µM* | -6%
COC(=O)c1[nH]c2ccc(C)cc2c1NC(=O)Nc1ccc(OC)cc1 | -3% | 4% | -6% | -15% | 1% | 2%
COc1ccccc1N1CCN(C(CNC(=O)C(=O)NCc2ccc(F)cc2)c2cccnc2)CC1 (stereo unspecified) | 12% | 9% | 5.8µM* | x | 8.2µM* | -10%
COc1ccc(NC(=O)c2ccc(Cl)c(S(=O)(=O)N3CCc4ccccc4C3)c2)cn1 | -9% | 8% | 23µM* | -5% | 21µM* | -14%
O=C(OCc1ccccc1)[C@@H]1COC(c2ccc(Br)cc2)=N1 | 0% | -1% | x | x | x | -14%[88.6 µM]
SMILES | VDR inhibitor | TDP1 inh | TDP1 cell noCPT | PLK1 PBD block | DT40 TDP1 CPT | KAT2A inh
CN(C)CCNC(=O)c1cc2c(s1)-c1ccc(Cl)cc1SC2 | -9% | x | 8.2µM* | -22% | 2.6µM* | -1%
C/C(=N\N=C(N)N)c1ccc(Cl)cc1Cl | -15% | 0% | 16µM* | -11% | 8.2µM* | -16%
Clc1cccc(Cl)c1C[n+]1ccc2ccccc2c1 | 21% | x | 1.5µM* | -12% | 1.6µM* | -20%
O=C(Nc1ccc(Cl)cc1)c1ccc2c(c1)N(Cc1ccccc1)C(=O)c1ccccc1S2(=O)=O | 11% | 1% | 23µM* | x | 16µM* | 4%
CN(C)c1ccc(/C=N/NC(=O)CN(c2cccc(Cl)c2)S(C)(=O)=O)cc1Br | -10% | 5% | 16µM* | -3% | 26µM* | -23%
Cc1cc(C)nc(SCCn2c(N3CC(C)OC(C)C3)nc3c2c(=O)n(C)c(=O)n3C)n1 (stereo unspecified) | -3% | -4% | -1% | 9% | 13% | -8%
Cc1oc(-c2cccc(Cl)c2)nc1Cn1c(SCc2ccccc2F)nc2ccncc21 | 7% | -3% | 23µM* | x | 16µM* | -1%
C/C(O)=C(/C#N)c1nc2ccccc2[nH]1 | -10% | 0% | u | -1% | u | 3%
COC(=O)C1=C(C(=O)OC)[C@@H]2N(C)c3ccc(OC)cc3[C@@]23C[C@@H](C(=O)OC)N(C(=O)c2ccc(Br)cc2)C3=N1 | -22% | 4%[21 µM] | 26µM* | -15% | u | -16%
Cc1cc(N2CCOCC2)nc2ccc(NC(=O)CCC(=O)N3CCN(c4cccc(C(F)(F)F)c4)CC3)cc12 | -10% | 5% | 2.1µM* | 2% | 4.1µM* | -10%
Cc1ccc(CNC(=O)CN(C)C2=NS(=O)(=O)c3ccccc32)cc1 | -6% | 2% | 9.2µM* | -9% | 13µM* | -7%
COc1ccccc1C(=O)Nc1ccc(Cc2ccncc2)cc1 | -5% | 5% | 21µM* | -5% | u | -6%
COc1ccc2nc(-c3ccccc3)[nH]c(=O)c2c1 | -8% | x | -11% | -16% | 0% | x
CC(C)c1ccc(NC(=O)Nc2cnccn2)cc1 | -20% | 1% | 7.3µM* | -9% | 12µM* | 1%
